Laboratory results reported in article PMC7862700, “An all-to-all approach to the identification of sequence-specific readers for epigenetic DNA modifications on cytosine”.

Assays:
Assay in all cases: DAPPL (digital affinity profiling via proximity ligation, sequencing); 10 mM Tris-HCl pH 7.5, 50 mM NaCl, 1 mM DTT, 4% glycerol, room temperature, 30 min; GST-TFs on glutathione beads, 16-mer random dsDNA library, 0.1% formaldehyde crosslink after washing; high values mean tight binding
Conditions in all cases: protein: recombinant; tags: N-terminal GST; dsDNA, one strand shown
FLI1 = target: T1, FLI1 (Homo sapiens, UniProt Q01543 1-452)
T1 sequence: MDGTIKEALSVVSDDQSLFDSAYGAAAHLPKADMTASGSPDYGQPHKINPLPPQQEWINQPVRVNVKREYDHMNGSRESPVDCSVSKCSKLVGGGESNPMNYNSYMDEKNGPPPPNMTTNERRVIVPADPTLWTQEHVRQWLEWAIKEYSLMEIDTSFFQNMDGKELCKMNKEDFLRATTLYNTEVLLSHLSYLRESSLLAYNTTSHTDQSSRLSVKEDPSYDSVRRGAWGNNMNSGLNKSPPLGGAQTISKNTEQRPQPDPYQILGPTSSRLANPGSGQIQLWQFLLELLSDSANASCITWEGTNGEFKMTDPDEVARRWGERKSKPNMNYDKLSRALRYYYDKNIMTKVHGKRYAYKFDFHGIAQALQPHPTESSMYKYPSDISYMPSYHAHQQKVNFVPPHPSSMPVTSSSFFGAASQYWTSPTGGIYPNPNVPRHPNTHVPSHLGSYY
Summary of the method: (§1)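 Human transcription factors carrying a GST fusion were produced in yeast, bound to glutathione beads, tagged with DNA barcodes and pooled together with a tag-only sample. Each pool was held with 200 nmole of a random double-stranded 16-mer DNA library in Tris/NaCl/DTT/glycerol buffer for 30 min at room temperature, then washed, crosslinked in 0.1% formaldehyde, proximity-ligated with BsaI/T4 ligase (1 h, 37 °C), PCR-amplified and sequenced on an Illumina NextSeq500. Binding signal is the read frequency of each hexamer for a given factor divided by its frequency in the tag-only sample.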

ELK1 = target: T2, ELK1 (Homo sapiens, UniProt P19419 1-428)
T2 sequence: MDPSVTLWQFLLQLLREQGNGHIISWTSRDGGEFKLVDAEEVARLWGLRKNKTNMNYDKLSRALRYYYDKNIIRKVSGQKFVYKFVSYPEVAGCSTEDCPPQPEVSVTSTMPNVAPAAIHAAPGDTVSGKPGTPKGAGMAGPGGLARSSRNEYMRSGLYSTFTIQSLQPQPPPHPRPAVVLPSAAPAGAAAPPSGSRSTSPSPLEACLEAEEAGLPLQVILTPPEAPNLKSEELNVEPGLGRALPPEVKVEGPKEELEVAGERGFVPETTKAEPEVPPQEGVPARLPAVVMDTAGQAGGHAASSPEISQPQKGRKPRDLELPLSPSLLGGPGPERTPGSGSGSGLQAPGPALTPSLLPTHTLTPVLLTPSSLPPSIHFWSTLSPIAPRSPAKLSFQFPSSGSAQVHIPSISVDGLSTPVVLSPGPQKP
Summary of the method: as §1

GABPA = target: T3, GABPA (Homo sapiens, UniProt Q06546 1-454)
T3 sequence: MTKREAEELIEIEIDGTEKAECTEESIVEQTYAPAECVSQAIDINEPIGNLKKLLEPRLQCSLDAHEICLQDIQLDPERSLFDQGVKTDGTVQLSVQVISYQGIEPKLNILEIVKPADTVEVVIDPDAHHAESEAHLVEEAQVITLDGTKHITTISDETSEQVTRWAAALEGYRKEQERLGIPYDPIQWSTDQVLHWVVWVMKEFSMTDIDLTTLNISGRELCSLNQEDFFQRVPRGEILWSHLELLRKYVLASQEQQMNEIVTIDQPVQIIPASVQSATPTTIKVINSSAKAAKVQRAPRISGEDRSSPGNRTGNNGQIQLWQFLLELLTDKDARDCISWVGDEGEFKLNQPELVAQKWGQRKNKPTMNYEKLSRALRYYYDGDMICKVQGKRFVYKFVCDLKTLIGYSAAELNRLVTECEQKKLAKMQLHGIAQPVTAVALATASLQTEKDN
Summary of the method: as §1

ERG = target: T4, ERG (Homo sapiens, UniProt P11308 1-479)
T4 sequence: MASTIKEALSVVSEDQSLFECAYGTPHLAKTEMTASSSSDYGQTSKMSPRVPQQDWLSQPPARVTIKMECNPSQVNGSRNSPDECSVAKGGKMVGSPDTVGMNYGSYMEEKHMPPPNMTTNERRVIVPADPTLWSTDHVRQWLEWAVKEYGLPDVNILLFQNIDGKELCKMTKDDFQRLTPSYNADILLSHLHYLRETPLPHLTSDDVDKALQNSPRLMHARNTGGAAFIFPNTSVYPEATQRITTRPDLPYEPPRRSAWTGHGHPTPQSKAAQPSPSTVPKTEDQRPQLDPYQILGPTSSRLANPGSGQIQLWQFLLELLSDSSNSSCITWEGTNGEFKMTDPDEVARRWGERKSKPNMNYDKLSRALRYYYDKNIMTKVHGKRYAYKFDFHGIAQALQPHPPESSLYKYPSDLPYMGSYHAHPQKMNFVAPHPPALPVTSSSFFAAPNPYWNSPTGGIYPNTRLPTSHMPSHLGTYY
Summary of the method: as §1

ELF1 = ELF1 (Homo sapiens, UniProt P32519 1-619)
Summary of the method: as §1

EHF = target: T5, EHF (Homo sapiens, UniProt Q9NZC4 1-300)
T5 sequence: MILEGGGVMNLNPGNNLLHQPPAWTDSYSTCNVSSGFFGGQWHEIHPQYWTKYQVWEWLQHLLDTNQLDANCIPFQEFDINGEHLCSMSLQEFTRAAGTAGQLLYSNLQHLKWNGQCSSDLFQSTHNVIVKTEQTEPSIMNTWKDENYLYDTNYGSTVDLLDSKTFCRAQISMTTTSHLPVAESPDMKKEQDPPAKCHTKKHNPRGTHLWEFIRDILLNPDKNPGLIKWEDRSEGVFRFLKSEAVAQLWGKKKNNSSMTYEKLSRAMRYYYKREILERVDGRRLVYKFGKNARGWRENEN
Summary of the method: as §1

SPI1 = SPI1 (Homo sapiens, UniProt P17947 1-270)
Summary of the method: as §1

SPIB = SPIB (Homo sapiens, UniProt Q01892 1-262)
Summary of the method: as §1

ELK3 = target: T6, ELK3 (Homo sapiens, UniProt P41970 1-407)
T6 sequence: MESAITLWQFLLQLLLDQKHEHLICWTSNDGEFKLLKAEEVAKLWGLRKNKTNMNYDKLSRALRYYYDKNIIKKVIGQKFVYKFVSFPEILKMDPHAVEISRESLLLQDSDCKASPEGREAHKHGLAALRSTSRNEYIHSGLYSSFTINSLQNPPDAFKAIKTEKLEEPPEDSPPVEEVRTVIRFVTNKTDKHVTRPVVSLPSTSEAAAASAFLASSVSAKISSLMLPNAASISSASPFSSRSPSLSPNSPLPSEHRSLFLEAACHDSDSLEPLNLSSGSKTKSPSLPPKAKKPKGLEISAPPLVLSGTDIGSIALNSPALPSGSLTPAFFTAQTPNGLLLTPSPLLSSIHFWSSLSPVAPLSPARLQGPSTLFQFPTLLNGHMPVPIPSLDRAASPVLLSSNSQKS
Summary of the method: as §1

ELF1, sequence (P32519 whole entry): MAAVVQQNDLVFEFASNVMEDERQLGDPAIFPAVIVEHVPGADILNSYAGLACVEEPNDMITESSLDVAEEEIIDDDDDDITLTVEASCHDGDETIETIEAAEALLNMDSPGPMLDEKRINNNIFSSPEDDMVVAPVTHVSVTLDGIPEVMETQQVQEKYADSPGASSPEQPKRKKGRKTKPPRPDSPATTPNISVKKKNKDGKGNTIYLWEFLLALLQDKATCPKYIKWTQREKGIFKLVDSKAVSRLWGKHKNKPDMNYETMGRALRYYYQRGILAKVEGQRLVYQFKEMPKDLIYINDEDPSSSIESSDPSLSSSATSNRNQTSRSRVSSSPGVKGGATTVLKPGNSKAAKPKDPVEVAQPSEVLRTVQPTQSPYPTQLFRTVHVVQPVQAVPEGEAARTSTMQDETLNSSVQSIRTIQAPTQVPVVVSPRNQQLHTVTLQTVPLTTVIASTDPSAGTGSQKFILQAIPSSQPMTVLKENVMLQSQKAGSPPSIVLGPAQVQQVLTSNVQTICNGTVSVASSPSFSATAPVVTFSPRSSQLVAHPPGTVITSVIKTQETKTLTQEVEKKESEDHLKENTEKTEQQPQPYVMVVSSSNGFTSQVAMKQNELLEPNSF
SPIB, sequence (Q01892 whole entry): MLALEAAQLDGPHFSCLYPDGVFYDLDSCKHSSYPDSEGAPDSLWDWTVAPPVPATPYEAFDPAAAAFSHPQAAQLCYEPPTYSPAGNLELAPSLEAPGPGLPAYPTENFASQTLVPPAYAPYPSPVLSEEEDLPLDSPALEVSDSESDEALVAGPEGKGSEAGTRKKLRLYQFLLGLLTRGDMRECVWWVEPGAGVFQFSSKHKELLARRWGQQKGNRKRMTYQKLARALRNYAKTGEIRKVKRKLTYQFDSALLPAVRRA

Row | Sequence | binding signal (FLI1) | binding signal (ELK1) | binding signal (GABPA) | binding signal (ERG) | binding signal (ELF1) | binding signal (EHF) | binding signal (SPI1) | binding signal (SPIB) | binding signal (ELK3)
1 | CCGGAT | 3.23 fold enrichment (6-mer frequency, TF over GST control) | 3.45 fold enrichment (6-mer frequency, TF over GST control) | 2.97 fold enrichment (6-mer frequency, TF over GST control) | 4.05 fold enrichment (6-mer frequency, TF over GST control) | 2.97 fold enrichment (6-mer frequency, TF over GST control) | 3.16 fold enrichment (6-mer frequency, TF over GST control) | 2.86 fold enrichment (6-mer frequency, TF over GST control) | 3.26 fold enrichment (6-mer frequency, TF over GST control) | 3.33 fold enrichment (6-mer frequency, TF over GST control)
2 | AACTCC | 1.47 fold enrichment (6-mer frequency, TF over GST control) | 1.29 fold enrichment (6-mer frequency, TF over GST control) | 1.39 fold enrichment (6-mer frequency, TF over GST control) | 1.32 fold enrichment (6-mer frequency, TF over GST control) | 1.35 fold enrichment (6-mer frequency, TF over GST control) | 1.3 fold enrichment (6-mer frequency, TF over GST control) | 1.34 fold enrichment (6-mer frequency, TF over GST control) | 1.32 fold enrichment (6-mer frequency, TF over GST control) | 1.38 fold enrichment (6-mer frequency, TF over GST control)
3 | AAGTCT | 1.28 fold enrichment (6-mer frequency, TF over GST control) | 1.18 fold enrichment (6-mer frequency, TF over GST control) | 1.07 fold enrichment (6-mer frequency, TF over GST control) | 1.12 fold enrichment (6-mer frequency, TF over GST control) | 1.14 fold enrichment (6-mer frequency, TF over GST control) | 1.13 fold enrichment (6-mer frequency, TF over GST control) | 1.27 fold enrichment (6-mer frequency, TF over GST control) | 1.29 fold enrichment (6-mer frequency, TF over GST control) | 1.18 fold enrichment (6-mer frequency, TF over GST control)
4 | TCCTCC | 1.47 fold enrichment (6-mer frequency, TF over GST control) | 1.61 fold enrichment (6-mer frequency, TF over GST control) | 1.49 fold enrichment (6-mer frequency, TF over GST control) | 1.58 fold enrichment (6-mer frequency, TF over GST control) | 1.52 fold enrichment (6-mer frequency, TF over GST control) | 1.61 fold enrichment (6-mer frequency, TF over GST control) | 1.68 fold enrichment (6-mer frequency, TF over GST control) | 1.6 fold enrichment (6-mer frequency, TF over GST control) | 1.55 fold enrichment (6-mer frequency, TF over GST control)
5 | CTGTTC | 1.47 fold enrichment (6-mer frequency, TF over GST control) | 1.42 fold enrichment (6-mer frequency, TF over GST control) | 1.38 fold enrichment (6-mer frequency, TF over GST control) | 1.39 fold enrichment (6-mer frequency, TF over GST control) | 1.38 fold enrichment (6-mer frequency, TF over GST control) | 1.47 fold enrichment (6-mer frequency, TF over GST control) | 1.42 fold enrichment (6-mer frequency, TF over GST control) | 1.39 fold enrichment (6-mer frequency, TF over GST control) | 1.47 fold enrichment (6-mer frequency, TF over GST control)
6 | TTCTCG | 1.51 fold enrichment (6-mer frequency, TF over GST control) | 1.43 fold enrichment (6-mer frequency, TF over GST control) | 1.55 fold enrichment (6-mer frequency, TF over GST control) | 1.38 fold enrichment (6-mer frequency, TF over GST control) | 1.36 fold enrichment (6-mer frequency, TF over GST control) | 1.34 fold enrichment (6-mer frequency, TF over GST control) | 1.42 fold enrichment (6-mer frequency, TF over GST control) | 1.46 fold enrichment (6-mer frequency, TF over GST control) | 1.44 fold enrichment (6-mer frequency, TF over GST control)
7 | CGATGG | 1.36 fold enrichment (6-mer frequency, TF over GST control) | 1.4 fold enrichment (6-mer frequency, TF over GST control) | 1.36 fold enrichment (6-mer frequency, TF over GST control) | 1.34 fold enrichment (6-mer frequency, TF over GST control) | 1.32 fold enrichment (6-mer frequency, TF over GST control) | 1.24 fold enrichment (6-mer frequency, TF over GST control) | 1.41 fold enrichment (6-mer frequency, TF over GST control) | 1.58 fold enrichment (6-mer frequency, TF over GST control) | 1.4 fold enrichment (6-mer frequency, TF over GST control)
